Assay outcomes deposited in PubChem by National Center for Advancing Translational Sciences (NCATS).
ALOX12 inh: Primary qHTS assay for inhibitors of human arachidonate 12S-lipoxygenase (ALOX12): Round 2 | Polyunsaturated fatty acid lipoxygenase ALOX12 (Homo sapiens), P18054 | Potency, µM (series often up to 108 µM), usual class: inhibitors | purified 12hLO, xylenol orange hydroperoxide absorbance | AID 1671190, 2021 | 580,000 compounds, 1.1% hits
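Hydroperoxide product was detected by ferrous iron/xylenol orange as the 573 to 405 nm absorbance ratio. Arachidonic acid at 40 uM (final) was turned over for 30 min at room temperature by 150 nM human 12hLO, pH 7.0 Hepes buffer, after 15 min compound preincubation.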
JMJD2A Tudor: qHTS Assay for Inhibitors of JMJD2A-Tudor Domain; AlphaScreen JMJD2A-Tudor / H3K4me3 peptide binding; Lysine-specific demethylase 4A (Homo sapiens), O75164; 390,000 compounds, 4.4% hits; AID 504339, 2011; Potency, µM (doses to about 114 µM), actives largely listed as inhibitors; note: nearly all actives have a fitted effect of over 50% in size
Target sequence (O75164 whole entry, looked up, the tested form may be a part): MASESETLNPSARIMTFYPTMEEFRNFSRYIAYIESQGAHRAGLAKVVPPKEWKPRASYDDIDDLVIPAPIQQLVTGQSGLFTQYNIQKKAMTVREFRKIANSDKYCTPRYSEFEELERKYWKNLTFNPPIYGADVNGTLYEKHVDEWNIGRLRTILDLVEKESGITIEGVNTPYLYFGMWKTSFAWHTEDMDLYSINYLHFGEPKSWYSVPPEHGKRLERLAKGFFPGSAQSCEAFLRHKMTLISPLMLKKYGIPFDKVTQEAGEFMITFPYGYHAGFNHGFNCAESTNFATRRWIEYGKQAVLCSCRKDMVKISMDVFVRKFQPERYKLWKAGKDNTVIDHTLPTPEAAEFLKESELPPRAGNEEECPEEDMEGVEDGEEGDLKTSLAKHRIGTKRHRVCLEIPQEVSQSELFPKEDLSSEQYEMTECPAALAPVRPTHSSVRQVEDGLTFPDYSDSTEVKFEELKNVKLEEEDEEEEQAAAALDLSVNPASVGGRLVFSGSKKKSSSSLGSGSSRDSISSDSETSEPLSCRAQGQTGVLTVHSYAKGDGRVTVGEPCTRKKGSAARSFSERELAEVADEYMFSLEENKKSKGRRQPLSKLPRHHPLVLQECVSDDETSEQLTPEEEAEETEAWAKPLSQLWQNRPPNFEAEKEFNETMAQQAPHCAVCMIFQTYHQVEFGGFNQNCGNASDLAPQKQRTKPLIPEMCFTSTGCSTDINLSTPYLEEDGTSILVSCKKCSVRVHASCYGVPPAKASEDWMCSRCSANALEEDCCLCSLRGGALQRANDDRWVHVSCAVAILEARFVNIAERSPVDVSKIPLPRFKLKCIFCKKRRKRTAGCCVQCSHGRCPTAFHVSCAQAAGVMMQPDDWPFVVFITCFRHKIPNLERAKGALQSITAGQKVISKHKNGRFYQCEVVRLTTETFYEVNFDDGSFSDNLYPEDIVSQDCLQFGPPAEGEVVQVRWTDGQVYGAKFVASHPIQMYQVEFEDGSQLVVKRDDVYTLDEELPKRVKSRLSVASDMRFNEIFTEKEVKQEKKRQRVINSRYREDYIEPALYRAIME
G9a inh: qHTS Assay for Inhibitors of Histone Lysine Methyltransferase G9a; Histone-lysine N-methyltransferase EHMT2 (Homo sapiens), Q96KQ7; G9a H3K9 monomethylation, AlphaScreen, 2 h; Potency, µM (highest dose often 102 µM), usual class: inhibitors; 350,000 compounds, 8.8% hits; AID 504332, 2011; note: nearly all actives have a fitted effect of over 75% in size
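Step 1: enzyme (final 20 nM) with compound, 15 min RT. Step 2: substrate peptide 500 nM and SAM 20 uM, 2 h RT. Step 3: anti-H3K9me1 antibody and AlphaScreen beads, 10 min, then plate read.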
BAZ2B inh: qHTS Assay for Inhibitors of BAZ2B. Bromodomain adjacent to zinc finger domain protein 2B (Homo sapiens), Q9UIF8. AlphaScreen BAZ2B-H3K14Ac peptide displacement. Potency, µM (titrated, usually from 114 µM), actives largely listed as inhibitors. 360,000 compounds, 4.4% hits. AID 504333, 2011; note: nearly all actives have a fitted effect of over 60% in size
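Complex of BAZ2B and biotin-H3K14Ac (50 nM apiece) forms over 30 min at RT, then faces library compounds up to 110 uM for another 30 min; AlphaScreen beads added, 20 min dark incubation, luminescence read.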
HP1b chromo inh: HTS for Inhibitors of HP1-beta Chromodomain Interactions with Methylated Histone Tails. Chromobox protein homolog 1 (Homo sapiens), P83916. AlphaScreen HP1-beta / biotin-H3K9me3 peptide binding. Potency, µM (titrated, usually from 114 µM), most hits filed as inhibitors. 390,000 compounds, 0.56% hits; note: nearly all actives have a fitted effect of over 70% in size
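Compound inhibition of the preformed complex between 50 nM HP1-beta and 50 nM biotinylated H3K9me3 peptide was read by AlphaScreen. Buffer was PBS pH 7.4 with 0.01% Tween-20. Incubations ran 30 min at room temperature, with 10 ug/mL donor/acceptor beads.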
PLK1 PBD block: qHTS for Inhibitors of PLK1-PDB (polo-like kinase 1 - polo-box domain): Primary Screen | Potency, µM, hits mostly inhibitors | 360,000 compounds, 2.8% hits | Serine/threonine-protein kinase PLK1 (Homo sapiens), P53350 | Plk1 PBD binding of FITC phosphopeptide, fluorescence polarization; note: series mostly up to about 57 µM; nearly all actives have a fitted effect of over 65% in size
Of the large screens only hits and unclear results are named; the others gave an inactive call. Compounds with a hit are over-represented: about 9% of the library has one in this group of screens. Calls come from the whole dose curve; as a rule, active = well fitted curve in the direction sought with a large enough effect; inconclusive = small, poorly fitted or top-dose-only effect, or another doubt; inactive = no such curve, though single readings can be large; an effect the other way counts as inactive or inconclusive.

CC(C)Cn1c(SCC(=O)O)nnc1-c1cccc(S(=O)(=O)N2CCOCC2)c1	none (no result: G9a inh, BAZ2B inh)
O=[N+]([O-])c1nccn1CO[C@@H](CO)[C@H](O)CO	none (no result: JMJD2A Tudor, G9a inh, BAZ2B inh, HP1b chromo inh, PLK1 PBD block)
O=C(NCCc1ccccc1)C1(c2ccccc2)CC1(Cl)Cl (stereo not given)	none
COc1ccc(N2C(=S)NC(C)(C)CC2(C)c2ccc(OC(C)=O)cc2OC(C)=O)cc1 (stereo not given)	ALOX12 inh inconclusive, G9a inh 79µM, BAZ2B inh inconclusive
Cc1ccc(S(=O)(=O)N2CCN(C(=O)N3CCOCC3)CC2)cc1C	none
O=C(NC1CCCCC1)c1ccc(-c2ccccc2[N+](=O)[O-])o1	JMJD2A Tudor inconclusive, G9a inh inconclusive, BAZ2B inh inconclusive
O=C1[C@@H]2C(Cc3ccc(O)cc3)NC3(C(=O)Nc4ccc(F)cc43)[C@@H]2C(=O)N1c1ccccc1 (stereo not given in full)	JMJD2A Tudor 79µM, G9a inh 79µM
Cc1cc(C)n(CC(=O)NC2C(=O)N3C(C(=O)O)=C(CSc4nnc(C)s4)CSC23)n1 (stereo not given)	JMJD2A Tudor 25µM, G9a inh 40µM, BAZ2B inh 71µM
COc1cccc(CNc2ccc3c(c2)nc(C)n3C)c1OC	G9a inh 35.5µM
Cc1ccc(-c2nc(CS(=O)(=O)CC(=O)NC3CCCCC3C)c(C)o2)cc1 (stereo not given)	none
Cc1cccc(NNC(N)=S)c1C	ALOX12 inh inconclusive, G9a inh 20µM
O=C(O)c1ccc(NCCc2ccc(Cl)cc2)c([N+](=O)[O-])c1	G9a inh 79µM, BAZ2B inh inconclusive
C/C=C/c1ccc(OCc2cc(=O)n3cc(C)ccc3n2)c(OC)c1	BAZ2B inh inconclusive (no result: G9a inh)
O=C(Nc1ccc(C(=O)O)cc1)/C(=C\c1ccco1)NC(=O)c1ccco1	G9a inh 50µM
COC(=O)Cn1c(Cc2ccccc2)nc2ccccc21	PLK1 PBD block 5.97µM
O=C(O)C(CCCCCCCCCCCO)C(=O)O	none (no result: JMJD2A Tudor, G9a inh, BAZ2B inh, HP1b chromo inh, PLK1 PBD block)
COC(=O)c1c(C)sc(-c2c(-c3ccc4c(c3)OCCO4)[nH]c3c2c(=O)n(C)c(=O)n3C)c1O	none (no result: PLK1 PBD block)
CC(=O)N1CCN(c2ccc(NC(=O)c3ccc(C(C)(C)C)cc3)cc2)CC1	G9a inh 11.2µM
O=C(NC(=S)Nc1cccnc1)c1ccccc1	ALOX12 inh inconclusive, G9a inh 79.4µM
COc1ccc(-c2cc(=O)oc3c(C)c(OCC(=O)N(C)C)ccc23)cc1	G9a inh inconclusive
COc1cc(C(F)(F)F)c(C(=O)NCc2cccc(Cl)c2)cn1	G9a inh 79µM
Cn1nccc1C(=O)N1CCN(c2cccc(C(F)(F)F)c2)CC1	G9a inh 71µM
Cc1ccc(-n2ccn(CC(=O)NCCc3ccccc3)c(=O)c2=O)cc1C	none
O=C(NC1CCS(=O)(=O)C1)c1sc2ccccc2c1Cl (stereo not given)	none
CS(=O)(=O)N1CCC(C(=O)N2CCN(c3ccccc3F)CC2)CC1	JMJD2A Tudor inconclusive, PLK1 PBD block 18.9µM
Cc1ccc(S(=O)(=O)N2CCCCC2)cc1NC(=O)CCCOc1ccccc1	G9a inh inconclusive
